# Test results from publication PMC5540273 (PLoS ONE, 2017).
# Test system: STK16
# Conditions: concentration: 1 μM, replicates: in singlicate; n = 1
# 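Also: KINOMEscan kinase panel screen.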
row,SMILES,%Inh
1,Cc1ccccc1-c1cc(-c2c[nH]nc2-c2ccccn2)ccn1 [GW680061],0%
2,Cl.Cl.Cl.N#Cc1ccc(CCNc2nccc(-c3cccc(CN4CCNCC4)c3)n2)cc1 [GSK2137462],22%
3,COc1cc2ncnc(Nc3cccc(Br)c3)c2cc1OC.Cl [GI230329],0%
4,CCc1ccc(-c2ccc3c(c2)-c2n[nH]cc2S(=O)(=O)N3C)cc1,0%
5,CNc1nc(-c2ccc3c(N)n[nH]c3c2)cc(N2C[C@@H](C(=O)NC3CCCCC3)OC[C@H]2C)n1 [GSK2375584],16%
6,NS(=O)(=O)c1cccc(N/C=C2\C(=O)Nc3ccc(S(=O)(=O)Cc4c(Cl)cccc4Cl)cc32)c1 [GSK398099],19%
7,COc1ccc(CSc2nnc(-c3ccc4ncsc4c3)o2)cc1C(F)(F)F,15%
8,O=C(Nc1n[nH]c2nc(-c3ccco3)c(Br)cc12)C1CCN(Cc2ccccc2)C1.O=C(O)[C@H](O)[C@@H](O)C(=O)O (stereo not drawn) [SB-742034],57%
9,CS(=O)(=O)CCNCc1nc(-c2ccc3ncnc(Nc4ccc5c(cnn5Cc5ccccc5)c4)c3c2)cs1.Cl.Cl [GW569716],0%
10,Cc1ccc(NC(=O)Nc2ccc(Cl)cc2)cc1-c1ccc(C(=O)Nc2ccncc2)cc1 [GSK1398472],0%
11,CC[C@@H]1CO[C@H](C(=O)Nc2ccccc2)CN1c1cc(-c2ccc3c(N)n[nH]c3c2)nc(NC)n1 [GSK2376236],21%
12,COC(=O)c1cccc(NC(=O)NC2CCN(c3ccnc(Nc4ccc(F)cc4)n3)C2)c1 (stereo not drawn) [GSK1379725],0%
